From PubChem
The list is not random: actives were taken first. Their share in the collection is about 2.6%.
Cruzain Triton = cruzain (T. cruzi) inhibition with detergent | purified cruzain, Z-FR-AMC fluorescence, 0.01% Triton | 0.43% of 200,000 active | P25779 | Potency, µM, most hits filed as inhibitors; further: nearly all actives have a fitted effect of over 40% in size
Target sequence (P25779 123-467 limits assumed): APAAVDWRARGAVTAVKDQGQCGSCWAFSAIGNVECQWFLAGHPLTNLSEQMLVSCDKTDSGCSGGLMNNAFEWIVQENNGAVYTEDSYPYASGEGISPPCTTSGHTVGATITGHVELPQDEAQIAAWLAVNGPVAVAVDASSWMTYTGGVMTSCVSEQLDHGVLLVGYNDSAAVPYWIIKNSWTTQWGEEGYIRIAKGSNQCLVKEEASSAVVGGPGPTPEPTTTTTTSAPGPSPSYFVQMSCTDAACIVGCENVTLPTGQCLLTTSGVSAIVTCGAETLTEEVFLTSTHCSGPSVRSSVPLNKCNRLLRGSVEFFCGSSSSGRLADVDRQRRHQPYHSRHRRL
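Cysteine protease activity tested under reducing, mildly acidic conditions (100 mM sodium acetate pH 5.5, 5 mM DTT) plus 0.01% Triton X-100. Cruzain 1.5 nM; substrate Z-FR-AMC 2 uM; 15 min compound preincubation at room temperature.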
Cruzain noTriton = inhibitors of Trypanosoma cruzi cruzain without detergent; P25779; AID 1476; 2.3% of 200,000 active; Potency, µM, actives largely listed as inhibitors; purified cruzain, Z-FR-AMC fluorescence, no detergent; further: nearly all actives have a fitted effect of over 40% in size
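Detergent-free condition (0.00005% Triton X-100) in acetate buffer pH 5.5 with DTT. 1.5 nM enzyme and compound were pre-mixed 15 min, then 2 uM Z-FR-AMC substrate added; reaction progress from fluorescence change between first and third reads (60 s).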
A number is an active result; – = inactive; ? = inconclusive. The call rests on the fitted dose curve; in most records, active means well fitted curve in the direction sought with a large enough effect; inconclusive means small, poorly fitted or top-dose-only effect, or another doubt; inactive means no such curve, though single readings can be large; an effect the other way counts as inactive or inconclusive.

SMILES	Cruzain Triton	Cruzain noTriton
CC(Oc1ccc(Cl)cc1Cl)C(=O)Nc1ccc(S(=O)(=O)Nc2cnc3ccccc3n2)cc1 (stereo unspecified)	22.4µM	–
Cc1ccc(NC(=O)Cn2nnc(C(=O)NCc3cccs3)c2N)cc1Cl	–	25µM
COc1ccc(-c2csc(-c3c(N)c(C(=O)c4ccccc4)n4ccccc34)n2)cc1	–	?
CC12CCC(C(=O)N(CSC(=S)N/N=C\c3ccccc3Cl)C1=O)C2(C)C (stereo unspecified)	–	15.8µM
Cc1ccc(N(CC(=O)N/N=C/c2ccc(OC3CSC3)cc2)S(=O)(=O)c2ccccc2)cc1	–	?
CCc1c(C)sc2c1CCN(C(=O)Nc1cc(Cl)c(OC)cc1OC)C2c1ccccc1 (stereo unspecified)	–	6.31µM
CC1CCCN(CCOc2ccc(Br)cc2)C1 (stereo unspecified)	–	–
Cc1ccc(-c2nnc(Nc3cccc(Br)c3)c3ccccc23)cc1S(=O)(=O)N1CCCCC1	–	6.3µM
Cc1cc(-c2ccc(C)c(S(=O)(=O)NC(c3cccs3)C(C)C)c2)on1 (stereo unspecified)	–	–
O=C(OCN1C(=O)c2ccccc2C1=O)C1CCCCC1	–	–
CCCn1c(=O)[nH]c2nc(-c3ccc(S(=O)(=O)O)cc3)[nH]c2c1=O	–	?
COc1ccc(N2CCN(c3oc(/C=C/c4cccc(OC)c4)nc3C#N)CC2)cc1	–	–
CCOc1ccc(-c2nnn(CC(=O)NCc3ccc(OC)cc3)n2)cc1OCC	–	–
CSc1nc(N)c(C#N)c(-c2ccc(Cl)cc2)c1C#N	–	–
COc1cccc(NC(=O)Cn2c(=O)n(-c3ccccc3)c(=O)c3ccc(C(=O)NCc4ccc5c(c4)OCO5)cc32)c1	–	?
COc1cccc(/C=N/NC(=O)CSc2ccccc2C)c1O	–	–
COc1ccc([N+](=O)[O-])cc1COc1cc(C)cc2oc(=O)cc(-c3ccccc3)c12	–	31.6µM
COc1ccc(/C=N/NC(N)=S)cc1OC(=O)c1cccc2ccccc12	–	25.1µM
CC(C)Nc1ccc(Nc2ccccc2)cc1	–	31.6µM
Cc1ccc(C(=O)COC(=O)c2cc(-c3cccs3)nc3ccccc23)cc1	–	?
COc1ccc(C(=O)NC(=S)Nc2cc3oc4ccccc4c3cc2OC)cc1	–	7.9µM
Cn1c(=O)n(C)c2cc(N3CCOCC3)c(NC(=O)c3ccc(C(C)(C)C)cc3)cc21	–	–
Cc1ccc(C)c(N2CCN(S(=O)(=O)c3cnc(N)nc3)CC2)c1	–	–
O=c1oc2ccccc2cc1-c1csc(Nc2nc3c(F)cccc3s2)n1	–	32µM
COc1ccc(NC(=O)Cn2c(=O)n(Cc3ccc(C(=O)NCc4ccccc4Cl)cc3)c(=O)c3ccccc32)cc1OC	–	–
SMILES	Cruzain Triton	Cruzain noTriton
Cc1ccc(N(CC(=O)N/N=C/c2ccc(OC3CSC3)cc2)S(=O)(=O)c2ccccc2)c(C)c1	–	15.8µM
CC(C)C(=O)Nc1sc2c(c1-c1nc3ccccc3[nH]1)CCCC2	–	20µM
O=C(NC1CCCCC1)c1cc(Nc2cccc(C(F)(F)F)c2)nc2ccccc12	–	–
Cc1cccc(NC(=O)Cn2c(=O)n(CCc3c[nH]c4ccccc34)c(=O)c3cccnc32)c1	–	25µM
O=C1C2=C(Nc3ccccc3SC2c2ccc(C(F)(F)F)cc2)c2ccccc21 (stereo unspecified)	–	20µM
O=C(COc1ccccc1Cl)Nc1ccc(Cl)c(-c2nc3ccccc3o2)c1	–	–
O=C(c1noc2c1CCCCC2)N1CCN(c2ccc(Cl)cc2)CC1	–	–
CSc1nc2sc3c(c2c(=O)n1-c1ccccc1)CCC(C(C)(C)C)C3 (stereo unspecified)	–	–
COc1ccc(-c2nc(-c3ccccc3)c(-c3cc([N+](=O)[O-])ccc3C)[nH]2)cc1O	–	–
CN(C)c1ccc(/C=C2\SC(=S)N(Nc3ncc(C(F)(F)F)cc3Cl)C2=O)cc1	–	13µM
N#C/C(=C\c1ccc(N2CCCCC2)c([N+](=O)[O-])c1)c1nn(-c2ccccc2)c(N)c1C#N	–	20µM
CC1CCC/C(=C(\C#N)c2nc(-c3cc4ccccc4oc3=O)cs2)C1 (stereo unspecified)	–	–
COc1cccc(-c2cc(NCc3cccs3)ncn2)c1	–	–
O=C(Nc1ccccc1)O/N=C/c1ccccc1Cl	–	–
CN1CC[C@@]2(CCCN(C(=O)c3cccc(F)c3)C2)C1	–	–
COc1ccc(-c2nn(-c3ccccc3)cc2/C=N/NC(=O)c2cccc(S(=O)(=O)Nc3ccccc3OC)c2)cc1	–	10µM
O=C(N/N=C/c1cn(-c2ccccc2)nc1-c1ccc(F)cc1)c1ccc2c(c1)OCO2	–	?
COc1ccccc1CCNC(=O)c1ccc2c(c1)c(C)c(C)n2C	–	?
COc1ccc(-c2cn3c(n2)sc2cc(C(=O)N4CCCCC4)ccc23)cc1	–	–
Cc1ccc(-c2nc3cc(Cl)ccc3o2)cc1NC(=O)COc1ccc(F)cc1	–	–
CCN1CCN(C(=O)Cn2ncc3c4ccccc4n(Cc4ccccc4)c3c2=O)CC1	–	–
CCNC(=O)COC(=O)CNC(=O)c1cc(Cl)cc([N+](=O)[O-])c1	7.9µM	7.9µM
O=C(NC(=S)Nc1ccc(N2CCCCC2)c(Cl)c1)c1ccc2c(c1)OCCO2	–	25µM
COc1ccc(OC)c(-c2cc(C(=O)Nc3sc4c(c3C#N)CCC(C)C4)c3ccccc3n2)c1 (stereo unspecified)	–	?
CCOCCCNC(=O)C1CCN(c2cc(C)nc3c(-c4ccc(Cl)cc4)c(C)nn23)CC1	–	–
SMILES	Cruzain Triton	Cruzain noTriton
COc1ccc(N(CC(=O)N/N=C/c2ccc(-c3ccc([N+](=O)[O-])cc3)o2)S(=O)(=O)c2ccc(C)cc2)cc1	–	4µM
O=C(CC(NC(=O)c1ccccc1)c1ccccc1)Nc1cccc2ccccc12 (stereo unspecified)	–	25µM
CSCC[C@H](NC(=O)CC(C)(C)C)c1nc2ccccc2[nH]1	–	–
CCCC1=C/C(=C/c2ccc(-c3ccccc3OC)o2)C(=O)O1	–	?
Cc1nn(CC(=O)N2CCCCC2)c(=O)c2cc3occc3n12	–	–
Cc1oc2c(cc(NS(=O)(=O)c3cccs3)c3ccccc32)c1C(=O)OC(C)C	–	32µM
CCOc1ccccc1N1C(=O)CC(N(O)c2ccccc2)C1=O (stereo unspecified)	–	–
CCOc1ccccc1NC(=O)Cn1c(=O)nc(-c2ccccc2F)c2cc(Cl)ccc21	–	–
C=CCOC(=O)N[C@@H](c1ccc(Br)cc1)C(C(C)=O)C(C)=O	–	–
Cc1ccc(N2CC(NC(=O)c3ccc(Br)o3)CC2=O)cc1C (stereo unspecified)	–	–
Cc1ccc(-c2nnc(NCc3nc4ccccc4[nH]3)c3ccccc23)cc1S(=O)(=O)N1CCCCC1	–	13µM
Cc1ccc(CNC(=O)CCCCCn2c(=O)[nH]c3ccccc3c2=O)cc1	–	–
O=C(Nc1ccc2nc(SCC(=O)N3CCc4ccccc43)sc2c1)c1cccc(Cl)c1	–	?
Cc1cc(=O)[nH]c2nnc(SCc3ccc(C(F)(F)F)cc3)n12	–	–
CCC1=Nc2cc(C(=O)NCc3ccccc3Cl)ccc2Sc2ccc(C)cc21	–	?
COc1ccc(Nc2nc(Cl)nc(NCCO)n2)cc1	–	–
